# Measured values published in PubChem BioAssay (NCI).
# Several values for one entry are separate records, joined by “and”; a condition that tells them apart may be missing. Equal values may be shown once. Compounds without any hit were thinned out: in the full panel of roughly 79,000, 15% have a hit. Unmarked numbers belong to inactive results. Activity calls are given as the source filed them. No stated cut-off is given here; in the data, active means growth inhibition above about 70%; inactive means the rest.
# Legend:
# [1] = NCI Yeast Anticancer Drug Screen. Data for the mec2-1 strain (AID 157); details: S. cerevisiae mec2-1 strain, at 50.0 µM, active compounds read high
# Outline: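 Test agents were screened against the mec2-1 yeast strain, with defined DNA repair or cell cycle alteration. Growth was scored as inhibition against vehicle-only controls.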
# [2] = NCI Yeast Anticancer Drug Screen. Data for the mlh1 rad18 strain (AID 175); details: S. cerevisiae mlh1 rad18 strain growth inhibition; at 50.0 µM; active compounds read high
# Outline: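 In this whole-cell yeast screen, a strain with altered DNA damage repair is challenged with compound, and its growth is measured against matched vehicle-treated controls.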
# [3] = NCI Yeast Anticancer Drug Screen. Data for the sgs1 mgt1 strain (AID 161);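 further: 0% = growth of cultures given vehicle only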; details: S. cerevisiae sgs1 mgt1 strain, at 50.0 µM, active compounds read high
# Outline: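 Test agents were incubated with a DNA-repair-mutant yeast strain. Growth was then read and compared against vehicle-treated controls.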
# [4] = NCI Yeast Anticancer Drug Screen. Data for the cln2 rad14 strain (AID 165);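 further: 0% = growth equal to vehicle treated cultures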; details: S. cerevisiae cln2 rad14 strain, at 50.0 µM, active compounds read high
# Outline: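 Growth of compound-exposed yeast (cln2 rad14 genotype) measured and expressed as inhibition relative to vehicle.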
# [5] = NCI Yeast Anticancer Drug Screen. Data for the bub3 strain (AID 167); details: S. cerevisiae bub3 mutant strain, at 50.0 µM, active compounds read high
# Outline: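 In this screen, a yeast mutant lacking normal mitotic checkpoint function is challenged with compound. Relative growth versus vehicle gives the inhibition value.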
smiles,measurement,setting,value
O=C(N/N=C/c1ccc2c(c1)CCC2)c1cccc([N+](=O)[O-])c1,growth inhibition,[1],-30.9%
same,growth inhibition,[2],-15.8%
CN(c1ccccc1Cl)S(C)(=O)=O,growth inhibition,[1],-42.6%
same,growth inhibition,[2],-0.25%
CC(=O)CC(=O)N1CCN(C(=O)CC(C)=O)CC1,growth inhibition,[1],-16.8%
same,growth inhibition,[2],-23.3%
S=C1SCN(Cc2ccccc2)CN1Cc1ccccc1,growth inhibition,[2],-13.3%
CCOC(=O)CC(=O)c1ccccc1,growth inhibition,[3],8.9% and -0.85%
same,growth inhibition,[4],10.8% and 11.1%
same,growth inhibition,[5],13.8% and -12.7%
CC(=O)C1=C(C)N2C(=NC3=C(CCc4ccccc43)C2c2cccc(Br)c2)S1 (centres undefined),growth inhibition,[3],-19.4%
same,growth inhibition,[5],-7.5%
same,growth inhibition,[2],-20.5%
CCOC(=O)c1c(N)sc2c1CCN(Cc1ccccc1)C2,growth inhibition,[1],17.8%
same,growth inhibition,[2],21.9%
Cc1ccc(N2CSC(=S)N(c3ccc(C)cc3)C2)cc1,growth inhibition,[1],-25.9%
same,growth inhibition,[2],46.6%
O=C1CCCCCC2=NC12 (centres undefined),growth inhibition,[2],-25.6%
Cc1c(CNc2ccc(C(=O)NC(CC(=O)O)C(=O)O)cc2)ccc2nc(N)nc(N)c12 (centres undefined),growth inhibition,[3],47.8%
same,growth inhibition,[4],9.35%
same,growth inhibition,[5],16.4%
Fc1ccc(P(c2ccc(F)cc2)c2ccc(F)cc2)cc1,growth inhibition,[1],9.6%
same,growth inhibition,[2],19.1%
Cc1ccc(N2C(=O)CC(Sc3ccccc3N)C2=O)cc1Cl (centres undefined),growth inhibition,[1],-35.6%
same,growth inhibition,[2],-11.9%
CC1=NN(c2ccccc2)C(=O)C1C(=O)c1ccccc1 (centres undefined),growth inhibition,[2],14%
CC(C)n1c2c([n+](C)c1/C=C/c1ccccc1)C(=O)c1ccccc1C2=O,growth inhibition,[3],89.9% (active)
same,growth inhibition,[4],88.9% (active)
same,growth inhibition,[5],50.4%
O=C(O)C(O)C(O)C(OC1OC(CO)C(O)C(O)C1O)C(O)CO.O=C(O)C(O)C(O)C(OC1OC(CO)C(O)C(O)C1O)C(O)CO.[NH-]C1CCCCC1[NH-].[Pt+2] (centres undefined),growth inhibition,[2],-63.5%
C(=N\N=C\c1c[nH]c2ccccc12)/c1c[nH]c2ccccc12,growth inhibition,[1],-21.9%
same,growth inhibition,[2],0.25%
[Br][Sn]([CH2][Sn]([Br])([c]1ccccc1)[c]1ccccc1)([c]1ccccc1)[c]1ccccc1,growth inhibition,[2],81.8% (active)
N#CCC(=O)OCCCCOC(=O)CC#N,growth inhibition,[2],15.4%
N=C(N)c1ccc(N=NNc2ccc(C(=N)N)cc2)cc1,growth inhibition,[2],84% (active)
COc1ccc2nc(N/N=C/c3ccc(C)s3)cc(C)c2c1,growth inhibition,[3],15.6%
same,growth inhibition,[4],24.4%
same,growth inhibition,[5],0.7%
same,growth inhibition,[2],24.6%
N=C(N)c1ccc(N=Nc2c(O)ccc3cc(O)ccc23)cc1,growth inhibition,[2],-27.5%
[Cl][Sn]([CH2][Sn]([Cl])([c]1ccccc1)[c]1ccccc1)([c]1ccccc1)[c]1ccccc1,growth inhibition,[2],82.2% (active)
N#CCS(=O)(=O)c1cccc[n+]1[O-],growth inhibition,[2],-37.5%
CN(C)c1ccc2c(Nc3ccc(NS(C)(=O)=O)cc3)c3ccc(N(C)C)cc3nc2c1,growth inhibition,[2],65.6%
Cn1/c(=N\N=C\C(=O)O)sc2ccccc21,growth inhibition,[1],-13.8%
same,growth inhibition,[2],10.1%
O=C1C2C3C=CC(C2C(=O)N1CO)C1C2C(=O)N(CO)C(=O)C2C31 (centres undefined),growth inhibition,[2],2.2%
O=C(O)C(=O)C(O)C(O)C(O)CO.O=C(O)C(=O)C(O)C(O)C(O)CO.[NH-]C1CCCCC1[NH-].[Pt+2] (centres undefined),growth inhibition,[2],-53.1%
Cc1ccc(-c2nc3cc(Cl)ccc3c(=O)o2)cc1,growth inhibition,[1],-11.3%
same,growth inhibition,[2],6.3%
